Measured values reported in PubChem BioAssay (NCI).
About 83,000 compounds went through this panel and 20% of them were active in at least one assay; those are over-represented in the sample as a whole.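 Cell lines were cultured in 96-well plates, exposed to a single compound concentration, and assessed for percent growth 48 hours later.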 Activity calls are given as the source filed them. How the source made its calls: active means growth percent below 10; inactive means the rest.

Columns and labels:
Assay in all cases: NCI-60 one-dose screen, 48 h (100 = growth as untreated, 0 = no growth, -100 = all killed)
Settings in all cases: 10 µM unless noted
SK-MEL-2 melanoma = tested on: SK-MEL-2 melanoma
EKVX NSCLC = tested on: EKVX NSCLC
SN12C renal = tested on: SN12C renal
UO-31 renal = tested on: UO-31 renal
TK-10 renal = tested on: TK-10 renal
ACHN renal = tested on: ACHN renal
CAKI-1 renal = tested on: CAKI-1 renal
A498 renal = tested on: A498 renal
CCRF-CEM leukemia = tested on: CCRF-CEM leukemia
MOLT-4 leukemia = tested on: MOLT-4 leukemia

Measured: growth

N#CC1=C(c2ccc(Cl)cc2)Nc2c(c(-c3ccc(Cl)cc3)nn2-c2ccccc2)C12C(=O)Nc1ccc(Cl)cc12 (stereo not given)
inactive: SK-MEL-2 melanoma 74.9% | EKVX NSCLC 38.8% | SN12C renal 56.5% | UO-31 renal 23.5% | TK-10 renal 44.9% | ACHN renal 34.6% | CAKI-1 renal 35.8% | A498 renal 51.6% | CCRF-CEM leukemia 35.9% | MOLT-4 leukemia 35.1%

COc1ccc(/C=C2\COc3ccc(O)cc3C2=O)c(OC)c1OC
inactive: SK-MEL-2 melanoma 102% | EKVX NSCLC 93.9% | SN12C renal 66.3% | UO-31 renal 71.5% | TK-10 renal 109% | ACHN renal 80.1% | CAKI-1 renal 68.2% | A498 renal 113% | MOLT-4 leukemia 73.2%
active: CCRF-CEM leukemia 8.08%

CNC(=O)c1cc(Oc2ccc3c(c2)sc2nc(-c4cc(OC)c(OC)c(OC)c4)cn23)ccn1
inactive: SK-MEL-2 melanoma 54.3% | EKVX NSCLC 50.2% | SN12C renal 53.1% | UO-31 renal 30.3% | TK-10 renal 50.3% | ACHN renal 51.9% | CAKI-1 renal 43.6% | A498 renal 53.7% | CCRF-CEM leukemia 39.4% | MOLT-4 leukemia 18.3%

COc1ccc(CC(C#N)c2cc3ccccc3[nH]2)cc1 (stereo not given)
active: CCRF-CEM leukemia -27.2%
inactive: SK-MEL-2 melanoma 113% | EKVX NSCLC 95.9% | SN12C renal 92.7% | UO-31 renal 61.5% | TK-10 renal 118% | ACHN renal 93.9% | CAKI-1 renal 72.6% | A498 renal 84.2% | MOLT-4 leukemia 98.1%

Fc1cc2c(cc1Cl)N(c1ncnc3ccc(-c4cnc5[nH]ncc5c4)cc13)CC2
active: A498 renal -6.52%
inactive: SK-MEL-2 melanoma 91.4% | EKVX NSCLC 41.9% | SN12C renal 47.6% | UO-31 renal 21.8% | TK-10 renal 54.6% | ACHN renal 30.9% | CAKI-1 renal 38.7% | CCRF-CEM leukemia 71.1% | MOLT-4 leukemia 60.1%

O=C1c2c(c3c4ccc(Br)cc4oc3c3[nH]c4ccccc4c23)C(=O)N1O
inactive: SK-MEL-2 melanoma 20% | EKVX NSCLC 66.6% | SN12C renal 14.5% | UO-31 renal 13.8% | TK-10 renal 121% | ACHN renal 22.8% | CAKI-1 renal 29% | A498 renal 13.1% | CCRF-CEM leukemia 11.4% | MOLT-4 leukemia 11.2%

CCN(CC)CCNC(=O)c1cn2ncnc(Oc3ccc(NC(=O)Nc4ccc(Cl)c(C(F)(F)F)c4)c(F)c3)c2c1C
inactive: EKVX NSCLC 24.5% | SN12C renal 62.5% | TK-10 renal 27.8% | CAKI-1 renal 39.6% | A498 renal 21.1%
active: SK-MEL-2 melanoma -36.9% | UO-31 renal -53% | ACHN renal -44.5% | CCRF-CEM leukemia 4.8% | MOLT-4 leukemia -20.8%

Cc1cc(N)c2cc(NC(=O)/C=C\c3ccccc3Cl)ccc2n1
active: SK-MEL-2 melanoma -72.5% | EKVX NSCLC -71.8% | SN12C renal -81.7% | UO-31 renal -72.1% | TK-10 renal -90% | ACHN renal -85% | CAKI-1 renal -76% | A498 renal -88.3% | CCRF-CEM leukemia -74.2% | MOLT-4 leukemia -53.2%

CCOC(=O)c1cc2c(=O)oc3ccccc3c2oc1=O
inactive: SK-MEL-2 melanoma 78.1% | EKVX NSCLC 111% | SN12C renal 98.3% | UO-31 renal 82.7% | TK-10 renal 98.6% | ACHN renal 89.8% | CAKI-1 renal 111% | A498 renal 106% | CCRF-CEM leukemia 88.5% | MOLT-4 leukemia 87.1%

Oc1c(Cl)cc(Cl)c2ccc(Cn3cc(-c4cc(C(F)(F)F)cc(C(F)(F)F)c4)nn3)nc12
inactive: SK-MEL-2 melanoma 89.9% | EKVX NSCLC 80.9% | SN12C renal 65.4% | UO-31 renal 57% | TK-10 renal 96.7% | ACHN renal 11.4% | CAKI-1 renal 13.8% | A498 renal 103%
active: CCRF-CEM leukemia 4.83% | MOLT-4 leukemia 2.95%

Nc1nc2c([nH]1)c1[nH]c3ccccc3c1c1[nH]c3ccccc3c21
inactive: EKVX NSCLC 73.5% | SN12C renal 75.6% | UO-31 renal 62.9% | TK-10 renal 91.4% | ACHN renal 59.1% | CAKI-1 renal 83.2% | A498 renal 134%
active: SK-MEL-2 melanoma -23.5% | CCRF-CEM leukemia -3.64% | MOLT-4 leukemia -12.5%

CCCCN1C(=O)/C(=c2\sc3n(c2=O)C2C(NN=3)N(CC)C(=O)N2CC)c2ccccc21 (stereo not given)
inactive: SK-MEL-2 melanoma 21.9% | EKVX NSCLC 52.1% | SN12C renal 19.3% | UO-31 renal 18.4% | TK-10 renal 55.9% | ACHN renal 23.9% | CAKI-1 renal 18.1% | MOLT-4 leukemia 11.1%
active: A498 renal -2.15% | CCRF-CEM leukemia 7.34%

CN1C(=O)/C(=C/c2cn(-c3ccccc3)nc2-c2ccccc2)SC1=S
inactive: SK-MEL-2 melanoma 107% | EKVX NSCLC 102% | SN12C renal 100% | UO-31 renal 92.2% | TK-10 renal 112% | ACHN renal 100% | CAKI-1 renal 89.1% | A498 renal 79.2% | CCRF-CEM leukemia 107% | MOLT-4 leukemia 114%

COc1ccc(-c2cn(-c3cc(OC)c(OC)c(OC)c3)c(=O)n2C(C)=O)cc1
inactive: SK-MEL-2 melanoma 86.3% | EKVX NSCLC 91% | SN12C renal 91.3% | UO-31 renal 84.3% | TK-10 renal 98.9% | ACHN renal 87.1% | CAKI-1 renal 12.1% | A498 renal 68.3% | CCRF-CEM leukemia 91.7% | MOLT-4 leukemia 75.1%
